Assay [1] is described as follows: E. coli DRC41 culture turbidity changes, primary screen, E. coli filamentation inducer project, strain DRC41, OD650, 48 h (AID 1152).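 Note: E. coli MC1000 strain DRC41 lacking acrAB efflux pump and sulA.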 As to conditions: E. coli DRC41 (acrAB sulA), higher = more signal, called active from +8 up or from −8 down.
Assay [2] in a line: small-molecule binders of probe aLefty1, primary screen, biochemical, small-molecule microarray, 635/667 nm fluorescence (AID 1153).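 Note: score merges spot fluorescence with signal-to-noise ratio from the scanned slide images.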 As to conditions: higher = more signal.
Assay [3] can be described thus: PSAC antagonists in infected red cells, primary screen, cell-based, P. falciparum Indochina, OD700, 1 h (AID 1154). As to conditions: P. falciparum Indochina infected RBC osmotic lysis, higher = more signal, called active from +8 up or from −8 down.
Assay [4] is described as follows: PSAC antagonists in infected red cells, primary screen, cell-based, P. falciparum Indochina, OD700, 2 h (AID 1155).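 Note: lysis reports solute entry through the parasite surface anion channel PSAC; channel blockers reduce lysis of infected cells.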 As to conditions: P. falciparum Indochina infected erythrocytes, osmotic lysis OD700; higher = more signal, called active from +8 up or from −8 down.
Assay [5] can be described thus: osmotic lysis modulators in infected erythrocytes, primary screen, PSAC antagonist project, cell-based, P. falciparum Indochina, OD700, 3 h (AID 1156). As to conditions: higher = more signal, called active from +8 up or from −8 down.
Assay [6] can be described thus: PSAC antagonists in infected red cells, primary screen, cell-based, P. falciparum Indochina, OD700, 18 h (AID 1157). As to conditions: P. falciparum Indochina infected erythrocytes, osmotic lysis OD700, 18 h; higher = more signal, called active from +8 up or from −8 down.
The nature of assay [7]: modulators of S6 phosphorylation in cells, primary screen, cell-based, A549, cytoblot, luminescence, serum-stimulated (AID 1158).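 Note: serum-stimulated A549 lung adenocarcinoma cells; signal is phosphorylated S6 detected by cytoblot immunostaining with HRP secondary.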 As to conditions: A549 phospho-S6 cytoblot, 5 h, higher = more signal.
For assay [8], the target named is NADPH oxidase 2 (Homo sapiens) (UniProt P04839). The experiment in a line: NOX2-dependent H2O2 signal modulators, primary screen, NOX inhibitor project, cell-based, HEK293-NOX2, PMA-stimulated, Amplex Red fluorescence (AID 1159). Note: test concentration not given here. As to conditions: 45 min, higher = more signal, called active from +8 up or from −8 down.
Assay [9] concerns the target NADPH oxidase 4 (Homo sapiens) (UniProt Q9NPH5). Briefly: NOX4-dependent H2O2 signal modulators, primary screen, NOX inhibitor project, cell-based, HEK293-NOX4, tetracycline-induced, Amplex Red fluorescence (AID 1160). As to conditions: 45 min, higher = more signal, called active from +8 up or from −8 down.
Assay [10] has as its target NADPH oxidase 5 (Homo sapiens) (UniProt Q96PH1). Briefly: NOX5-dependent H2O2 signal modulators, primary screen, NOX inhibitor project, cell-based, HEK293-NOX5, Amplex Red fluorescence (AID 1161). As to conditions: HEK293-NOX5, ionomycin, 45 min, higher = more signal.
Assay [11] is described as follows: A549 cell viability effects, profiling panel, calcein-AM fluorescence, 48 h, basal (AID 1162). Note: test concentration not given here. As to conditions: higher = more signal.
Assay [12] is described as follows: adipocyte viability effects, profiling panel, cell-based, 3T3-L1 adipocytes, calcein-AM fluorescence, 48 h, basal (AID 1163). Note: test concentration not given here. As to conditions: 3T3-L1 adipocytes viability, higher = more signal.
Assay [13] can be described thus: HepG2 cell viability effects, profiling panel, calcein-AM fluorescence, 48 h, basal (AID 1164). Note: test concentration not given here. As to conditions: higher = more signal.
A short description of assay [14]: MM1S cell viability effects, profiling panel, calcein-AM fluorescence, 48 h, basal (AID 1165).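 Note: viability of MM1S multiple myeloma cells under basal unstimulated conditions; test concentration not given here.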 As to conditions: higher = more signal.
Assay [15] is described as follows: basal RPMI8226 viability, no added stimulus, profiling panel, cell-based, calcein-AM fluorescence, 48 h, PK04 Diversity Set (AID 1166).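 Note: cells grown under basal conditions without added stimulus; test concentration not given here.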 As to conditions: RPMI8226 myeloma viability, higher = more signal.
A short description of assay [16]: basal HepG2 mitochondrial membrane potential changes, profiling panel, cell-based, JC-1 fluorescence, 24 h, 100 nL compound (AID 1167). Note: test concentration not given here. As to conditions: higher = more signal.
Assay [17] can be described thus: basal 3T3-L1 adipocyte mitochondrial potential changes, profiling panel, cell-based, JC-1 fluorescence, 3T3-L1 adipocytes, 24 h, 100 nL compound (AID 1168). Note: test concentration not given here. As to conditions: JC-1 mitochondrial fluorescence, higher = more signal, called active from +8 up or from −8 down.
Assay [18] in a line: basal RPMI8226 mitochondrial membrane potential changes, profiling panel, cell-based, JC-1 fluorescence, 24 h, 100 nL compound (AID 1169). Note: test concentration not given here. As to conditions: RPMI8226 myeloma, JC-1 mitochondrial potential fluorescence, higher = more signal.
A short description of assay [19]: basal MM1S mitochondrial membrane potential changes, profiling panel, cell-based, JC-1 fluorescence, 24 h, 100 nL compound (AID 1170). Note: test concentration not given here. As to conditions: higher = more signal.
The nature of assay [20]: A549 lung cancer cell viability effects, profiling panel, resazurin fluorescence, 24 h, PK04 Diversity Set (AID 1171). Note: test concentration not given here. As to conditions: higher = more signal, called active from +8 up or from −8 down. In general terms: Alamar Blue is a resazurin reagent that responds to reducing activity.

This is an account of results in PubChem BioAssay.

Activity calls are given as the source filed them.

Sequence of NADPH oxidase 2 (Homo sapiens) (P04839 whole entry, looked up): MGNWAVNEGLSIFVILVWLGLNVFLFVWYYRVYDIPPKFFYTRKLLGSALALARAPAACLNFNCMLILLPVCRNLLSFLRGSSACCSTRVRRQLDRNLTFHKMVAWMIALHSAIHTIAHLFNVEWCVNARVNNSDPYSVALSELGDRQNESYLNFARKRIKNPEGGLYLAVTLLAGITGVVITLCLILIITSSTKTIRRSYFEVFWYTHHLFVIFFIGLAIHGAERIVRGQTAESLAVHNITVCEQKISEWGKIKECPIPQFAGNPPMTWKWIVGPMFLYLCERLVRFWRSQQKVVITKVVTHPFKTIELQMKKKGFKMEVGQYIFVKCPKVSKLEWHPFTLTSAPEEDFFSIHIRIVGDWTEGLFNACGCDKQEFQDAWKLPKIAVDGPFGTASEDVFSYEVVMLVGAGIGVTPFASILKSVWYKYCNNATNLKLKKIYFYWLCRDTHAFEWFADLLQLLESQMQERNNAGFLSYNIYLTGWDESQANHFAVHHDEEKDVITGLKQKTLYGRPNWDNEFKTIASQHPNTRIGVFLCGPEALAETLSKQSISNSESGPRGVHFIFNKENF
Sequence of NADPH oxidase 4 (Homo sapiens) (Q9NPH5 whole entry, looked up): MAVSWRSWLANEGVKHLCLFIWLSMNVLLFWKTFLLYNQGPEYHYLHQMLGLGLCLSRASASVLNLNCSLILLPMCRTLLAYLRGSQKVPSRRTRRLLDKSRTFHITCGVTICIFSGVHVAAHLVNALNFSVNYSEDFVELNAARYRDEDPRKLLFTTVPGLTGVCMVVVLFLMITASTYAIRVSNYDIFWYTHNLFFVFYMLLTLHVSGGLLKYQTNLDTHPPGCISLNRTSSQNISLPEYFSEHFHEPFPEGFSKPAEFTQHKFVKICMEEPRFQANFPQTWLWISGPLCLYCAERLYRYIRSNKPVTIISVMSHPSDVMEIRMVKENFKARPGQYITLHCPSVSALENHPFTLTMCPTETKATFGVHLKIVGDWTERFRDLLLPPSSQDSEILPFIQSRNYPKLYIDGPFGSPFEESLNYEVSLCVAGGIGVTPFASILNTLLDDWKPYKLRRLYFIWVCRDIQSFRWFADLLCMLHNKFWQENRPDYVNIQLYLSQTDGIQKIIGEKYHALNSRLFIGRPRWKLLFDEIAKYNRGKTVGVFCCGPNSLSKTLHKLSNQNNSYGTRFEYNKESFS
Sequence of NADPH oxidase 5 (Homo sapiens) (Q96PH1 whole entry, looked up): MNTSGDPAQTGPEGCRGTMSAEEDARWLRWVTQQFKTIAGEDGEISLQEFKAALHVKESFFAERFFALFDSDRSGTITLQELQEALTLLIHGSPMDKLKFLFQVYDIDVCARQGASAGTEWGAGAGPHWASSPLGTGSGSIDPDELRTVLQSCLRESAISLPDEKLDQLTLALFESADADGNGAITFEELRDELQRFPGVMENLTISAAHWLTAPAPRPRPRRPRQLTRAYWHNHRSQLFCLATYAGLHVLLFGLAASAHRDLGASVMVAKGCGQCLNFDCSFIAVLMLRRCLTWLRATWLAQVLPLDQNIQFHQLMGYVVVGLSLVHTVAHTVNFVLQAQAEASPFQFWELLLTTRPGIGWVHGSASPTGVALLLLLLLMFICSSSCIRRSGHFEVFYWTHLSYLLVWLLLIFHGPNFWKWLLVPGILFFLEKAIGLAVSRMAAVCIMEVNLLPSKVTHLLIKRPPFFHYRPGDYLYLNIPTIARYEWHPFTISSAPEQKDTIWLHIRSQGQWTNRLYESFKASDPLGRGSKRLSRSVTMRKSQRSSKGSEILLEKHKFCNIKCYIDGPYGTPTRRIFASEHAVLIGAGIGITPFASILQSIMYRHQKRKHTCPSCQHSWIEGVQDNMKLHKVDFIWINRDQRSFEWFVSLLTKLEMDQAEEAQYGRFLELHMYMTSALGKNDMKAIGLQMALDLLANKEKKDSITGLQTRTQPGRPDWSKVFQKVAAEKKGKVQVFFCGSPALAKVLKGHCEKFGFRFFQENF

Turning to `CCC[C@@H]1C[C@@]1(CCC)[C@@H](NC(=O)c1ccco1)c1ccc(Cl)cc1`, the z-score in [1] is -1.37 (inactive); in assay [3], 1.85 (inactive); in assay [4], 0.238 (inactive); in assay [5], 0.425 (inactive); in assay [6], 0.469 (inactive); in assay [7] it was -0.0915. The z-score in [8] is -1.46 (inactive); in assay [9], -3.83 (inactive); in assay [10], -0.796; in assay [11], -1.03; in assay [12] it was -0.741; in assay [13] it was -1.06. Further, the z-score in [14] was -1.6; in [15] it was -4.31; in [16] it was -1.62; in assay [17] it was -0.00207 (inactive); in assay [18] it was -0.736; in assay [19], -2.07. The z-score in assay [20] was -1.91 (inactive). For the same compound, the composite z-score in [2] is -0.0035.
Regarding `COc1ccc([Si](C)(C)[C@H]2[C@H](CC(=O)N3CCC[C@H]3CO)O[C@@]3(C(=O)N(Cc4ccc(N5C(=O)c6cccc7cccc5c67)cc4)c4ccccc43)[C@@H]2C)cc1`, the z-score in [1] is -0.0217 (inactive); in [3] it was 6.9 (inactive); in assay [4] it was 1.31 (inactive); in [5] it was 1.72 (inactive); in [6], 0.771 (inactive); in assay [7], 0.298. Besides, the z-score was 1.86 (inactive) in assay [8]; 1.19 (inactive) in assay [9]; 2.62 in assay [10]; -0.706 in assay [11]; 0.867 in assay [12]; -0.154 in assay [13]. Besides, the z-score is -2.87 in assay [14]; -4.2 in assay [15]; 2.16 in assay [16]; 1.44 (inactive) in assay [17]; -1.1 in assay [18]; 0.28 in [19]. For the same compound, the z-score in assay [20] is -1.28 (inactive). The same compound showed a composite z-score in assay [2] of 0.0903.
With `CCCCC(=C=CC[C@H](O)c1cccc(OCCO)c1)C[C@H](O)COCc1ccccc1`, the z-score is 0.483 (inactive) in assay [1]; 15.3 (active) in assay [3]; 2.48 (inactive) in assay [4]; 0.658 (inactive) in assay [5]; 1.02 (inactive) in [6]; 0.949 in [7]. Further, the z-score is -2.67 (inactive) in assay [8]; -1.29 (inactive) in [9]; -2.41 in assay [10]; 0.803 in assay [11]; 0.403 in assay [12]; 0.0132 in assay [13]. For the same compound, the z-score in [14] was -1.06; in assay [15] it was -0.63; in assay [16], 0.214; in [17], 0.254 (inactive); in [18] it was 0.746; in assay [19] it was -0.378. In assay [20], the z-score is 1.4 (inactive). Further, the composite z-score in [2] was -0.0984.
With `CCCCC(O)C1C=CC2C(=O)N(Cc3ccccc3)C(=O)C2N1n1cnnc1` (stereo not given), the z-score in assay [1] was -1.18 (inactive); in assay [3], 0.706 (inactive); in assay [4], -1.16 (inactive); in assay [5], 0.662 (inactive); in assay [6] it was -1.85 (inactive); in assay [7], 1.99. In addition, the z-score is -3.33 (inactive) in assay [8]; -2.04 (inactive) in [9]; -3.3 in assay [10]; -1.15 in assay [11]; 0.845 in assay [12]; -0.189 in assay [13]. For the same compound, the z-score was 0.179 in [14]; -0.458 in assay [15]; 0.135 in assay [16]; -0.942 (inactive) in [17]; -0.874 in assay [18]; -1.26 in assay [19]. Further, the z-score in [20] was 0.164 (inactive). Moreover, the composite z-score in assay [2] came out at 0.574.
As to `CCCCC(=C=CC[C@H](O)c1ccccc1OCCO)C[C@H](O)c1ccccn1`, the z-score is 1.47 (inactive) in [1]; 4.7 (inactive) in [3]; 1.16 (inactive) in assay [4]; 2.3 (inactive) in assay [5]; 0.576 (inactive) in assay [6]; 0.822 in assay [7]. The z-score is -0.778 (inactive) in [8]; -0.193 (inactive) in assay [9]; -1.37 in assay [10]; 0.747 in assay [11]; -0.547 in assay [12]; 1.04 in [13]. In addition, the z-score was 0.7 in [14]; -0.327 in assay [15]; 0.21 in [16]; 0.589 (inactive) in assay [17]; -0.45 in [18]; -1.14 in [19]. Further, in [20], the z-score was 0.412 (inactive). Also, the composite z-score in [2] is -0.0536.
